Results filed as inconclusive are left out. Active and inactive are the calls of the source. Calls come from the whole dose curve; as a rule, active = well fitted curve in the direction sought with a large enough effect; inconclusive = small, poorly fitted or top-dose-only effect, or another doubt; inactive = no such curve, though single readings can be large; an effect the other way counts as inactive or inconclusive.
Assays:
[1] = molecular target: Rap guanine nucleotide exchange factor 3 (Homo sapiens) (UniProt O95398); test: Confirmatory qHTS for antagonist of cAMP-regulated guanine nucleotide exchange factor 3 (EPAC1) (AID 1645880); note: nearly all actives have a fitted effect of over 55% in size; note: potency is the fitted concentration of half-maximal effect
Outline: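 Released BODIPY-GDP fluoresces less than Rap1-bound BODIPY-GDP; the signal is followed at 480/540 nm at 5-min intervals over 30 min, after 5 min at room temperature. Reactions contain 100 nM EPAC1, 250 nM RAP1B-BODIPY-GDP and 50 uM GDP; results are normalized to ATA and DMSO.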

[2] = molecular target: Rap guanine nucleotide exchange factor 3 (Homo sapiens) (UniProt O95398); test: Confirmatory qHTS for agonist of cAMP-regulated guanine nucleotide exchange factor 3 (EPAC1) (AID 1645881); note: nearly all actives have a fitted effect of over 75% in size; note: potency is the fitted concentration of half-maximal effect;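 for activation: EPAC1 catalysed release of BODIPY-GDP from Rap1B seen as fluorescence loss; 100% = effect of cAMP agonist control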
[3] = molecular target: Rap guanine nucleotide exchange factor 4 (Homo sapiens) (UniProt Q8WZA2); test: Confirmatory qHTS for agonist of cAMP-regulated guanine nucleotide exchange factor 4 (EPAC2) (AID 1645884);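 note: nucleotide exchange releases bodipy-GDP from Rap1 and this lowers its fluorescence; nearly all actives have a fitted effect of over 65% in size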; note: potency is the fitted concentration of half-maximal effect; for activation: % is set by controls: 0 for no effect and ±100 for the full control effect
[4] = molecular target: Rap guanine nucleotide exchange factor 4 (Homo sapiens) (UniProt Q8WZA2); test: Confirmatory qHTS for antagonist of cAMP-regulated guanine nucleotide exchange factor 4 (EPAC2) (AID 1645885); note: nearly all actives have a fitted effect of over 25% in size; note: potency is the fitted concentration of half-maximal effect; for activity change, negative = inhibition: % is set by controls: 0 for no effect and ±100 for the full control effect
[5] = molecular target: Rap guanine nucleotide exchange factor 3 (Homo sapiens) (UniProt O95398); test: Counterscreen qHTS for antagonist of cAMP-regulated guanine nucleotide exchange factor 3 (EPAC1) (AID 1645888); note: % of control where 0% means no effect
Outline: (§1)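 Rap1B-BODIPY-GDP 250 nM + GDP 50 uM; cpds 7-pt, final 9.74 nM–152 uM (activator mode) or from 7.32 nM upwards (inhibitor mode); RT; FI 480/540 nm at 5 and 30 min, then ± cAMP, reread.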

[6] = molecular target: Rap guanine nucleotide exchange factor 3 (Homo sapiens) (UniProt O95398); test: Counterscreen qHTS for agonist of cAMP-regulated guanine nucleotide exchange factor 3 (EPAC1) (AID 1645889); note: nearly all actives have a fitted effect of over 40% in size; note: potency is the fitted concentration of half-maximal effect; for activation: % of control where 0% means no effect
Outline: as §1

Sequence of Rap guanine nucleotide exchange factor 4 (Homo sapiens) (Q8WZA2 whole entry, looked up): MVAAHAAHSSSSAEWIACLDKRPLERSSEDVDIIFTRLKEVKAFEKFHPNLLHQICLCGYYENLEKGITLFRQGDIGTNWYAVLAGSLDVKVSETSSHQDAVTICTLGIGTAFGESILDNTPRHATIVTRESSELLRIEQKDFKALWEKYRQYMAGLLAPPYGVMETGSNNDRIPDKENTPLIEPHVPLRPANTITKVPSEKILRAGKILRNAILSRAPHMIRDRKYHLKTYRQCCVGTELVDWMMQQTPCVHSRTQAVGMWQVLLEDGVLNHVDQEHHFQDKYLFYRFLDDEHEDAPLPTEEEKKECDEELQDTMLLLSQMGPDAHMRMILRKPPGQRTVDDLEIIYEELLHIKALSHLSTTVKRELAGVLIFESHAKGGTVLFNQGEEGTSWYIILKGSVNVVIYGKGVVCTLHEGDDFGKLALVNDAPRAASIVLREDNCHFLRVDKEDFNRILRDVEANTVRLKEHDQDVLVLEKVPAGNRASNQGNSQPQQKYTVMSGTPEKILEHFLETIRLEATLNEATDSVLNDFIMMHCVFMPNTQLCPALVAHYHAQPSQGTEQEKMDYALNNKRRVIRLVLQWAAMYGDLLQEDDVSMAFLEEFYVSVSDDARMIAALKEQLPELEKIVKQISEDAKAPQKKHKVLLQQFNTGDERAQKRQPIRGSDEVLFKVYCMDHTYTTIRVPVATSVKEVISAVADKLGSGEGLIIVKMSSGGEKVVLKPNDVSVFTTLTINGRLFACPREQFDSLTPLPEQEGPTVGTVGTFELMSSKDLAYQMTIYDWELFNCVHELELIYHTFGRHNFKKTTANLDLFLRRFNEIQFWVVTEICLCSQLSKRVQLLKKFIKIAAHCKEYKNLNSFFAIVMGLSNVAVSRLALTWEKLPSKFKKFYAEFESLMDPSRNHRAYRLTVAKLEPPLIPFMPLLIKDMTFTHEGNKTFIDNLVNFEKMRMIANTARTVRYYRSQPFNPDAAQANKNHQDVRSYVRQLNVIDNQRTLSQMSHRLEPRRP
Sequence of Rap guanine nucleotide exchange factor 3 (Homo sapiens) (O95398 whole entry, looked up): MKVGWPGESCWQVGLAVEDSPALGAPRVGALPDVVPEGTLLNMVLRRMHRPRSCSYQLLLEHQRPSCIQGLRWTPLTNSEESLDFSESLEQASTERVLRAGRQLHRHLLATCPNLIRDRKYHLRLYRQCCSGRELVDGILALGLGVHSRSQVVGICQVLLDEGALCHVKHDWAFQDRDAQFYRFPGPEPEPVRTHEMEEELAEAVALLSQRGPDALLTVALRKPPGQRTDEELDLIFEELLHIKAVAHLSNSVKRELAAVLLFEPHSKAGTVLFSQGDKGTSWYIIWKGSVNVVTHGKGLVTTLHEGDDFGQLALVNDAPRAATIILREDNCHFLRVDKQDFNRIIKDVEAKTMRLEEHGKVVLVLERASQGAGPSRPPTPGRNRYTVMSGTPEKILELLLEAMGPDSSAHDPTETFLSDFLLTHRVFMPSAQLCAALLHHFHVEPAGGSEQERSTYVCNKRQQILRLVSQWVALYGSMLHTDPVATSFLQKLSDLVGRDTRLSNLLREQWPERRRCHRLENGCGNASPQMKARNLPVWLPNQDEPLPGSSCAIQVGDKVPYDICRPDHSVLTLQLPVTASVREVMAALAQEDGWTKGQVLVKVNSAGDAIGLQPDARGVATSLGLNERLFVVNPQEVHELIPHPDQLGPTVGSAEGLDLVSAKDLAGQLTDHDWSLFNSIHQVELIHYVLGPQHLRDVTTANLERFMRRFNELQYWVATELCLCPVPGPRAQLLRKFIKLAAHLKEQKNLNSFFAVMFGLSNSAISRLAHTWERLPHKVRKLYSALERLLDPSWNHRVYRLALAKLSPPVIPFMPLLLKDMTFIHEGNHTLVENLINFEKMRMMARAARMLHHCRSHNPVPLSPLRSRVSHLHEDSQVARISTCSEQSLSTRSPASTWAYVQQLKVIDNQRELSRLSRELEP

COc1ccc(N2CCN(C(=O)CSc3ncn[nH]3)CC2)cc1
inactive: Potency [1] | Potency [2] | Potency [3] | Potency [4] | Potency [5] | Potency [6]

COC(=O)c1cn(C(=O)c2cc(OC)c(OC)c(OC)c2)c2ccccc12
inactive: Potency [1] | Potency [2] | Potency [3] | Potency [4] | Potency [5] | Potency [6]

CCCCn1c(N)c(N(CC(C)C)C(=O)C2CCN(C(=O)c3ccc(Cl)cc3)CC2)c(=O)[nH]c1=O
inactive: Potency [1] | Potency [2] | Potency [3] | Potency [4] | Potency [5] | Potency [6]

COc1cc(Cl)c(C)cc1NC(=O)c1ccc(CN2C(=O)CCn3nc(C)cc32)cc1
inactive: Potency [1] | Potency [2] | Potency [3] | Potency [4] | Potency [5] | Potency [6]

Cc1cc(Br)c2c(c1)C(O)(N1CCCCC1C)C(=O)N2 (centres undefined)
inactive: Potency [1] | Potency [2] | activation [3] 10.3% [at 17.1 µM, percent relative to cAMP agonist control] | Potency [4] | activity change, negative = inhibition [5] -0.193% [at 30.8 µM] | activation [6] 19.4% [at 30.8 µM]

O=C(O)CN1C(=O)/C(=C\c2cccc(OCc3ccc(Cl)cc3Cl)c2)SC1=S
active: Potency [1] 44.7 µM | Potency [4] 0.301 µM
inactive: Potency [2] | activation [3] 19.7% [at 17.1 µM, percent relative to cAMP agonist control] | activity change, negative = inhibition [5] -5.98% [at 30.8 µM] | activation [6] 8.88% [at 30.8 µM]

Cc1cc(N=Nc2ccccc2C(=O)O)c(C)c(C)c1O
active: Potency [1] 39.8 µM
inactive: Potency [2] | activation [3] -13.7% [at 17.1 µM, percent relative to cAMP agonist control] | Potency [4] | activity change, negative = inhibition [5] -28.9% [at 30.8 µM] | activation [6] 4.71% [at 30.8 µM]

Cc1ccc(S(=O)(=O)N2C(c3ccc(Cl)c(Cl)c3)CC=C(C(=O)O)C2c2ccc(Cl)cc2)cc1 (centres undefined)
active: Potency [1] 84.9 µM
inactive: Potency [2] | Potency [3] | Potency [4] | Potency [5] | Potency [6]

O=C(O)c1cccc(N/N=C/c2cc(Br)cc(Br)c2O)c1
active: Potency [1] 75.7 µM | Potency [4] 67.5 µM
inactive: Potency [2] | Potency [3] | Potency [5] | Potency [6]

CCOC(=O)N1CCN(C(=O)c2cc(S(=O)(=O)N3CCc4ccccc43)ccc2OC)CC1
inactive: Potency [1] | Potency [2] | Potency [3] | Potency [4] | Potency [5] | Potency [6]

COc1ccccc1Cc1nc2ccccc2nc1SCC(=O)Nc1ccccc1C(F)(F)F
inactive: Potency [1] | Potency [2] | Potency [3] | outcome [4] inactive [at 12.7 µM] | Potency [5] | Potency [6]

COc1ccc(S(=O)(=O)N2CCCC2)cc1C(C)C
inactive: Potency [1] | Potency [2] | activation [3] -3.36% [at 17.1 µM, percent relative to cAMP agonist control] | Potency [4] | activity change, negative = inhibition [5] -3.04% [at 30.8 µM] | activation [6] 2.24% [at 30.8 µM]

CCC(C(=O)OC)n1c(-c2ccccc2)nc2ccccc2c1=O (centres undefined)
active: Potency [4] 19 µM
inactive: Potency [1] | Potency [2] | Potency [3] | Potency [5] | Potency [6]

Cc1c(OC(C)C(=O)NC(Cc2c[nH]c3ccc(O)cc23)C(=O)O)ccc2c1oc(=O)c1ccccc12 (centres undefined)
inactive: Potency [2] | Potency [3] | Potency [4] | Potency [5] | Potency [6]
active: Potency [1] 13.5 µM

CCOC(=O)/C(C#N)=C/c1ccc(N2CCCCC2)cc1
inactive: Potency [1] | activation [3] 7.82% [at 17.1 µM, percent relative to cAMP agonist control] | Potency [4] | activity change, negative = inhibition [5] -1.56% [at 30.8 µM] | activation [6] 18.2% [at 30.8 µM]
active: Potency [2] 56.2 µM

Cc1ccn2cc(CNC(=O)c3cccs3)nc2c1
inactive: Potency [1] | Potency [2] | Potency [3] | Potency [4] | Potency [5] | Potency [6]

CCOC(=O)C1CCCCN1Cc1cn(C)nc1-c1ccccc1F (centres undefined)
inactive: Potency [1] | Potency [2] | Potency [3] | Potency [4] | Potency [5] | Potency [6]

CN(C(=O)CSc1nc(-c2ccc(C(C)(C)C)cc2)c(C#N)c(=O)[nH]1)C1CCCCC1
inactive: Potency [2] | Potency [3] | Potency [4] | Potency [5] | Potency [6]
active: Potency [1] 42.6 µM

COc1ccc(C/C(C)=N/NC(=O)c2cccnc2)cc1
inactive: Potency [1] | Potency [2] | activation [3] -0.201% [at 17.1 µM, percent relative to cAMP agonist control] | Potency [4] | activation [6] 7.53% [at 30.8 µM]

CCc1nnc(NS(=O)(=O)c2ccc(NC(=S)NC(=O)/C=C/c3ccccc3)cc2)s1
inactive: Potency [2] | Potency [3] | Potency [4] | Potency [6]
active: Potency [1] 67.5 µM

CN(C)c1ccc(/C=C/C=C/c2ccnc3ccccc23)cc1
inactive: Potency [2] | Potency [3] | Potency [4]

CCc1ccc(OCCCSc2nc(-c3ccc(C(C)(C)C)cc3)nc3cc(=O)[nH]n23)cc1
active: Potency [1] 42.6 µM
inactive: Potency [2] | Potency [3] | Potency [4] | Potency [6]

Cc1cccc(CN2[C@@H](CC(C)C)COCCS2(=O)=O)c1
inactive: Potency [1] | Potency [2] | Potency [3] | Potency [4] | Potency [6]

Cn1c(=O)cc(N2CCN(C(=O)c3ccco3)CC2)[nH]c1=O
inactive: Potency [1] | Potency [2] | Potency [3] | Potency [4] | Potency [5] | Potency [6]

CCCCOc1ccccc1Cn1c(=O)sc2ccccc21
inactive: Potency [1] | Potency [2] | Potency [3] | outcome [4] inactive [at 12.7 µM] | Potency [5] | Potency [6]

O=[N+]([O-])c1cc(Cl)ccc1NCCc1ccccn1
inactive: Potency [1] | Potency [2] | activation [3] -1.04% [at 17.1 µM, percent relative to cAMP agonist control] | Potency [4] | activation [6] -0.252% [at 30.8 µM]

CCCCCCNC(=O)c1cc(-c2ccco2)nc2ccccc12
inactive: Potency [2] | activation [3] 3.51% [at 17.1 µM, percent relative to cAMP agonist control] | Potency [4] | activity change, negative = inhibition [5] -13.3% [at 30.8 µM] | activation [6] 27.4% [at 30.8 µM]
active: Potency [1] 22.4 µM

O=c1oc2ccccc2nc1/C=C(O)/C=C\c1ccccc1
inactive: Potency [1] | Potency [2] | activation [3] 2.36% [at 17.1 µM, percent relative to cAMP agonist control] | Potency [4] | activation [6] -0.436% [at 30.8 µM]

COc1ccc(S(=O)(=O)CC(=O)c2cc3cc(Br)ccc3oc2=O)cc1
inactive: Potency [2] | activation [3] -4.99% [at 17.1 µM, percent relative to cAMP agonist control] | Potency [4] | activation [6] 7.34% [at 30.8 µM]
active: Potency [1] 50.1 µM

CC(=O)N(/N=C1/C(=O)Nc2ccccc21)c1ccccc1
active: Potency [1] 67.5 µM
inactive: Potency [2] | Potency [3] | Potency [5]

CC(OC(=O)c1nn(C)c(=O)c2ccccc12)C(=O)NC1CCCCC1C (centres undefined)
inactive: Potency [1] | Potency [2] | Potency [3] | Potency [4] | Potency [6]

Cc1cc(C)n2[nH]c(=O)c(N=Nc3ccc(S(N)(=O)=O)cc3)c2n1
active: Potency [4] 84.9 µM
inactive: Potency [1] | Potency [2] | Potency [3] | Potency [6]

Cc1cc(-c2csc(N)n2)c(C)n1CCC(C)C
inactive: Potency [1] | Potency [2] | Potency [3] | Potency [4] | Potency [5] | Potency [6]

CC(=O)N1CCc2cc(CNC(=O)c3ccccc3Br)ccc21
inactive: Potency [1] | Potency [2] | Potency [3] | Potency [4] | Potency [6]

O=C(O)c1ccc(N/N=C/c2c(F)cccc2Cl)cc1
inactive: Potency [1] | Potency [2] | activation [3] 2.99% [at 17.1 µM, percent relative to cAMP agonist control] | Potency [4] | activation [6] 3.47% [at 30.8 µM]

Nc1ccc(-c2c3ccc(=O)cc-3oc3cc(O)ccc23)c(C(=O)O)c1
inactive: Potency [1] | Potency [4]
active: Potency [2] 100 µM | Potency [3] 100 µM | Potency [6] 31.6 µM

NS(=O)(=O)c1ccc(NC(=O)Cc2c(F)cccc2Cl)cc1
inactive: Potency [1] | Potency [2] | Potency [3] | Potency [4] | Potency [6]

COC(=O)C(Cc1ccc(O)cc1)NC(=O)CCc1nc2ccccc2s1 (centres undefined)
inactive: Potency [2] | Potency [3] | Potency [4]

COc1cccc(C(c2nnnn2-c2c(C)cccc2C)N2CCN(C/C=C/c3ccccc3)CC2)c1OC (centres undefined)
inactive: Potency [1] | Potency [2] | Potency [3] | Potency [4] | Potency [6]

O=C(N/N=C/c1cn(-c2ccccc2)nc1-c1cccnc1)c1ccccc1
inactive: Potency [1] | Potency [2] | activation [3] 6.58% [at 17.1 µM, percent relative to cAMP agonist control] | Potency [4] | activation [6] 18.8% [at 30.8 µM]

COc1ccc2nc(N3CCN(C(=O)C4CC4)CC3)sc2c1
inactive: Potency [1] | Potency [2] | Potency [3] | outcome [4] inactive [at 12.7 µM] | Potency [5] | Potency [6]

CC1(C)Cc2ccccc2-c2nnc(-c3ccc4ccccc4n3)n21
inactive: Potency [1] | Potency [2] | Potency [3] | Potency [4] | Potency [5] | Potency [6]

Source: PubChem BioAssay (NCATS)
